The values below come from PubChem BioAssay (NCI).

Structures are written as SMILES. The panel holds about 83,000 compounds, 20% with a hit somewhere; the sample as a whole holds those more often.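 Growth was measured after 48 h exposure to one concentration of compound in 96-well plates. Values under 10 count as active.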 Unmarked numbers belong to inactive results. Active and inactive are the calls of the source.

Assay in all cases: NCI-60 one-dose screen, 48 h (100 = growth as untreated, 0 = no growth, -100 = all killed)
What all share (conditions): 10 µM unless noted

The test system of test [1] is DU-145 prostate.
Test [2] relates to K-562 leukemia.
In test [3] the test system is MALME-3M melanoma.
Test [4] concerns MDA-MB-231 breast.
The test system of test [5] is RXF 393 renal.
The subject of test [6] is SF-268 CNS.
Test [7] concerns SF-295 CNS.
Test [8] concerns SF-539 CNS.
The test system of test [9] is UACC-257 melanoma.
Test [10] concerns M14 melanoma.
Test [11] relates to HCT-15 colon.
The subject of test [12] is HT29 colon.
Test [13] deals with SNB-75 CNS.
The subject of test [14] is SNB-19 CNS.
Test [15] relates to U251 CNS.
Test [16] relates to PC-3 prostate.
Test [17] deals with SK-MEL-5 melanoma.
Test [18] relates to UACC-62 melanoma.
Test [19] deals with LOX IMVI melanoma.
For test [20], the system named is SK-MEL-28 melanoma.

For `Cc1ccc(NC(=O)c2nc(S(C)=O)oc2-c2ccc(F)cc2)cc1Nc1nccc(-c2cccnc2)n1` (configuration not stated), the growth in [1] was 79.4%; in test [2], -16.7% (active); in test [3], 34.7%; in test [4] it was 39%; in test [5] it was 7.47% (active); in test [6], 54.4%. In addition, the growth is 86.4% in test [7]; 69.4% in [8]; 87.3% in test [9]; 55.2% in test [10]; 0.45% (active) in test [11]; 1.98% (active) in test [12]. Further, the growth in test [13] is 95.6%; in test [14], 74.2%; in [15], 39.2%; in [16], 72.9%; in test [17] it was 68.3%; in [18] it was 65%. Also, the growth in [19] is -72.1% (active); in test [20], 76.5%.

As to `F`, the growth in [1] is 49.5% [6.87 mM]; in [2], 60.9% [6.87 mM]; in test [3] it was -28.9% [6.87 mM] (active); in test [4], 5.12% [6.87 mM] (active); in test [5] it was 23.9% [6.87 mM]; in test [6], 40.9% [6.87 mM]. The growth is 2.46% [6.87 mM] (active) in test [7]; -13% [6.87 mM] (active) in test [8]; 0.483% [6.87 mM] (active) in test [9]; -23.4% [6.87 mM] (active) in test [10]; 57.4% [6.87 mM] in test [11]; 1.64% [6.87 mM] (active) in [12]. Further, the growth in test [13] was 11.4% [6.87 mM]; in [14] it was 41.2% [6.87 mM]; in [15] it was 17% [6.87 mM]; in [16], 33% [6.87 mM]; in test [17], -66.1% [6.87 mM] (active); in test [18], -74.4% [6.87 mM] (active). The growth in [19] was 1.06% [6.87 mM] (active).

Regarding `COc1ccc(C2C3CCc4ccccc4C3=NN2C(=O)c2cc(OC)c(OC)c(OC)c2)cc1O` (configuration not stated), the growth in test [1] was 111%; in test [2], 52.7%; in test [3] it was 77.2%; in [4], 103%; in test [5], 56.8%; in test [6], 105%. The growth in [7] is 91.2%; in test [8], 101%; in [9], 110%; in test [10] it was 101%; in [11], 109%; in test [12], 104%. In addition, the growth in test [13] was 89.4%; in test [14], 109%; in test [15], 108%; in test [16] it was 92.2%; in test [17], 104%; in test [18], 105%. Further, in test [19], the growth was 94.6%.

As for `Nc1cc2nc3ccccc3oc-2cc1=O`, the growth is -97.1% (active) in test [1]; 10.6% in [2]; -45.8% (active) in test [3]; 59.8% in test [4]; 81.1% in test [5]; 38.5% in test [6]. Moreover, the growth in test [7] is -11.1% (active); in test [8], -20% (active); in [9] it was 31.7%; in test [10] it was -83.6% (active); in test [11], 18.2%; in test [12] it was 38.8%. The growth is -86% (active) in test [13]; 80.8% in test [14]; 35.6% in test [15]; 27.8% in [16]; -97.9% (active) in test [17]; -75.2% (active) in test [18]. Moreover, the growth in test [19] was -11.4% (active); in test [20], -56.2% (active).

For `Cc1cc(C)cc(NC(=O)Cn2nncc2CN2C(=O)CSC2=O)c1`, the growth in test [1] is 109%; in [2] it was 101%; in test [3], 100%; in test [4], 97.5%; in test [5] it was 113%; in test [6], 101%. Moreover, the growth in [7] is 103%; in test [8] it was 94.7%; in test [9], 97.3%; in test [10], 106%; in test [11] it was 99.4%; in test [12], 108%. Also, the growth in [13] was 95.1%; in test [14], 100%; in [15], 102%; in test [16], 100%; in test [17] it was 103%; in test [18], 94%. Moreover, in [19], the growth is 91.3%.

As to `C[C@@H]1C[C@H](N)C[C@H](c2ccncc2NC(=O)c2ccc(F)c(-c3c(F)cccc3F)n2)C1`, the growth in test [1] was 80.4%; in test [2] it was 11.4%; in test [3], -20.6% (active); in test [4], 59.1%; in test [5], 23.2%; in test [6], 58.9%. For the same molecule, the growth is 71.9% in [7]; 70.2% in [8]; -69.4% (active) in test [9]; -30.8% (active) in test [10]; 52.4% in [11]; 10.9% in [12]. The growth in test [13] is 40.5%; in test [14], 69.3%; in [15], 42.6%; in test [16], 24.2%; in test [17] it was -59.8% (active); in test [18], 25.3%. The values for the growth in [19] and in [20] were 33.1% and 12.2%, respectively.

With `NS(=O)(=O)c1ccc(N2N=C(c3cccs3)CC2c2ccccc2O)cc1` (configuration not stated), the growth is -45% (active) in test [1]; 4.59% (active) in test [2]; 47.9% in test [3]; -19.3% (active) in test [4]; 27.1% in test [5]; 7.15% (active) in test [6]. Further, the growth in [7] is 1.4% (active); in [8], -23.5% (active); in test [9], 33.2%; in [10], 0.852% (active); in test [11], 4.16% (active); in test [12] it was -25.6% (active). Also, the growth in test [13] is 30.5%; in test [14] it was 63.3%; in test [15] it was 0.571% (active); in test [16], 8.13% (active); in test [17] it was -29.1% (active); in test [18] it was 24.2%. Moreover, the growth is 13.5% in test [19] and 27.3% in test [20].

On to `O=C1/C(=C\c2cccn2C(=O)c2ccccc2)c2ccccc2N1c1c(Cl)cccc1Cl`, for which the growth in test [1] is 102%; in test [2] it was 17.4%; in [3], 82.6%; in test [4] it was 74.6%; in test [5], 71.7%; in [6], 66.9%. The growth in [7] is 97.6%; in test [8], 79.4%; in [9] it was 90.7%; in [10], 76%; in test [11] it was 64.7%; in [12] it was 70%. For the same molecule, the growth was 71.9% in [13]; 87.7% in [14]; 72.8% in test [15]; 73.9% in test [16]; 83% in test [17]; 59.1% in test [18]. Besides, the growth in test [19] was 37.5%; in test [20], 74.1%.
